# Measured values published in PubChem BioAssay (NCATS).
# Activity calls are given as the source filed them. Calls follow the shape of the dose curve; as a rule, active = well fitted curve in the direction sought with a large enough effect (not every such curve was filed as active); inconclusive = small, poorly fitted or top-dose-only effect, or effect the other way, or another doubt; inactive = no such curve, though single readings can be large or run the other way.
# Target: Pyruvate kinase PKM (Homo sapiens) (UniProt P14618)
# Assay: qHTS Assay for Activators of Human Muscle Pyruvate Kinase (AID 954)
# Details: purified human muscle pyruvate kinase, luciferase-coupled luminescence, 1 h; series mostly up to 57.5 µM
# Description: NIH Molecular Libraries Screening Centers Network [MLSCN]
# NIH Chemical Genomics Center [NCGC]
# Wael M. Rabeh, Lyudmila Nedyalkova and Hee-Wan Park [Structural Genomics Consortium, 100 College St. Toronto, Ontario, Canada]
# Human pyruvate kinase muscle 2 enzyme was supplied as a highly purified (>95% pure) preparation by the Structural Genomics Consortium in Toronto (Ontario, Canada) and was assayed for its ability to generate ATP from ADP using phosphoenolpyruvate (PEP) as a substrate. ATP generation was detected in a coupled reaction by luciferase-mediated luminescence, an ATP-dependent process. Pyruvate kinase substrates, PEP and ADP, were present in the assay at Km and approximately […]-fold below Km respectively. The enzyme was assayed at an intermediate level of activity to screen for inhibitors and activators.
# NCGC Assay Protocol Summary:
# Three uL of substrate mix (final concentration, 50 mM imidazole pH 7.2, 50 mM KCl, 7 mM MgCl2, 0.5 mM PEP, 0.1 mM ADP, 0.01% Tween 20, 0.05% BSA) was dispensed into 1536 well plates. 23 nL of compound were delivered by a pin tool and 1 uL of enzyme mix (final concentration, 0.1 nM pyruvate kinase, 50 mM imidazole pH 7.2, 0.05% BSA) was added. Plates were incubated at room temperature for 1 hour. Two uL of detection and kinase stop mix (PKLight, Cambrex) was added, the plates centrifuged, and luminescence read by a ViewLux (Perkin Elmer) at 5 second exposure/plate. Data were normalized to the uninhibited and AC100 inhibition (no enzyme or 110 uM N-methyl-2,3-diphenyl-1,2,4-thiadiazol-5-imine; CID: 682802; LOPAC-S-4063). To monitor activation, 0.3 nM pyruvate kinase was included in one control column.
# Chain of Pyruvate kinase PKM (Homo sapiens) (P14618 whole entry, looked up): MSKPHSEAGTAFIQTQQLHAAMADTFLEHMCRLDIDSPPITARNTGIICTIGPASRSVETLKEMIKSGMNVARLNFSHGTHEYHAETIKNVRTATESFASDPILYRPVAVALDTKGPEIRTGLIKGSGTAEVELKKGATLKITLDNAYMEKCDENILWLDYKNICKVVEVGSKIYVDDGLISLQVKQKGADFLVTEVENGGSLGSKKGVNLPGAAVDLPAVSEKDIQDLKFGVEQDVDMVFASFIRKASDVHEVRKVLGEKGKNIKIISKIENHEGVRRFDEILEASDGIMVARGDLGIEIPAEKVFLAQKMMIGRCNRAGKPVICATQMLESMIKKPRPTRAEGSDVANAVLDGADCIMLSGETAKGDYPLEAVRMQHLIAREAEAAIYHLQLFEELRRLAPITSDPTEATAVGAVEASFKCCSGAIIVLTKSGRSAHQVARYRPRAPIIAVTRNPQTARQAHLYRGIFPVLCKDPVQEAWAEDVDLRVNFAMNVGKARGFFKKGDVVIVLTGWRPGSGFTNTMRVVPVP
row,Structure (SMILES),outcome
1,CN(C(=O)Cc1ccc(Cl)c(Cl)c1)[C@@H](CN1CCCC1)c1cccc(OCC(=O)O)c1,inactive
2,C/C(O)=C(/C#N)C(=O)Nc1cc(Br)ccc1Br,inactive
3,O=C1NCN(c2ccccc2)C12CCN(C[C@H]1COc3ccccc3O1)CC2,inactive
4,Oc1ccc2c3c1O[C@H]1c4[nH]c5ccccc5c4C[C@]4(O)[C@H](C2)N(CC2CC2)CC[C@@]314,inactive
5,CN1CCN(c2ccc3ccccc3n2)CC1,inactive
6,NC[C@H](CP(=O)(O)O)c1ccc(Cl)cc1,inactive
7,CN1C(=O)CCS(=O)(=O)[C@H]1c1ccc(Cl)cc1,inactive
8,COC(=O)N1CCN(C(=O)Cc2ccc(Cl)c(Cl)c2)[C@H](CN2CCCC2)C1,inactive
9,c1ccc2c(c1)OC[C@@H](C1=NCCN1)O2,inactive
10,C=CCN1CC[C@@]23c4c5ccc(O)c4O[C@H]2/C(=N\N=C2/CC[C@@]4(O)[C@H]6Cc7ccc(O)c8c7[C@@]4(CCN6CC=C)[C@@H]2O8)CC[C@]3(O)[C@@H]1C5,inactive
11,CCOC(=O)c1ncn2c1[C@H]1CCCN1C(=O)c1cc(OC)ccc1-2,inactive
12,COc1cc(CCN)ccc1O,inactive
13,Oc1ccc2c3c1O[C@H]1c4oc5ccccc5c4C[C@]4(O)[C@H](C2)N(CC2CC2)CC[C@@]314,inactive
14,CN1[C@@H]2CC[C@H]1CC(O[C@@H](c1ccccc1)c1ccc(Cl)cc1)C2 (stereo not given in full),inactive
15,N[C@@]1(C(=O)O)CC[C@H](C(=O)O)C1,inactive
16,N[C@H](C(=O)O)c1cc(=O)[nH]o1,inactive
17,O=C(Cc1ccc(Cl)c(Cl)c1)N1CCCC[C@H]1CN1CCCC1,inactive
18,N[C@H](CCP(=O)(O)O)C(=O)O,inactive
19,N#CC(C#N)=Cc1ccc([N+](=O)[O-])c(O)c1,inactive
20,COc1ccc(-n2nc(C(F)(F)F)cc2-c2ccc(Cl)cc2)cc1,inactive

row,Structure (SMILES),outcome
1,N[C@@H](Cn1cc(I)c(=O)[nH]c1=O)C(=O)O,inactive
2,COc1ccc2[nH]cc(CCN(C)C)c2c1,inactive
3,CC[C@]1(C2=NCCN2)Cc2ccccc2O1,inactive
4,C[C@@H](Cc1ccc(OCC(=O)O)cc1)NC[C@H](O)c1cccc(Cl)c1,inactive
5,CN1CC[C@@]23CCCC[C@@H]2[C@@H]1Cc1ccc(O)cc13,inactive
6,CC(C)[C@@]1(NC(=O)[C@@H]2C[C@H]3c4cccc5[nH]cc(c45)C[C@@H]3N(C)C2)O[C@@]2(O)[C@H]3CCCN3C(=O)[C@H](Cc3ccccc3)N2C1=O,inactive
7,C=C(C)[C@H]1CN[C@H](C(=O)O)[C@@H]1CC(=O)O,inactive
8,COc1ccc(CNC(=O)/C=C\c2ccc3[nH]cc(CCN(C)C)c3c2)cc1,inactive
9,Cc1o[nH]c(=O)c1C[C@H](N)C(=O)O,inactive
10,COc1ccc(CCN)cc1O,inactive
11,CP(=O)(O)CCCN,inactive
12,COC(=O)c1cc2c(cn1)[nH]c1ccccc12,inactive
13,C[C@H](N)Cc1cnc[nH]1,inactive
14,CC(C)(C)c1o[nH]c(=O)c1C[C@H](N)C(=O)O,inactive
15,CNc1ccc2oc(C[C@H]3O[C@]4(CC[C@H]3C)O[C@H]([C@H](C)C(=O)c3ccc[nH]3)[C@H](C)C[C@H]4C)nc2c1C(=O)O,inactive
16,N[C@H](CCCCCP(=O)(O)O)C(=O)O,inactive
17,C[C@H](N)Cc1c[nH]c2ccc(OCc3cccs3)cc12,inactive
18,C=CCN1CCC2(C)c3cc(O)ccc3C[C@H]1[C@H]2C,inactive
19,N[C@H](CP(=O)(O)O)C(=O)O,inactive
20,C[C@H](N)Cc1c[nH]c2ccc(O)cc12,inactive
